About 83,000 compounds went through this panel and 20% of them were active in at least one assay; those are over-represented in the sample as a whole.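 Cells were grown in 96-well plates and exposed to the test compound at a single concentration for 48 hours; results are reported as percent growth, with values below 10 considered active.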 Values without a mark were called inactive. Activity calls are given as the source filed them.

In the first experiment the test system is HS 578T breast. Kind of experiment: NCI-60 one-dose screen, 48 h (100 = growth as untreated, 0 = no growth, -100 = all killed). As to conditions: 10 µM unless noted.
In the case of `CC(C)(CO)N(CCO)CCO`, the growth is 113%.
Consider `CCCCCCCCn1ccc2cc(NC(=O)Cn3cc(CN4CCCCCC4)nn3)ccc21`, for which the growth is 65.7%.
With `COc1cc2cc(Oc3ccc(NC(=O)Nc4ccccc4)cc3)c(C)nc2cc1OCCN1CCCCC1`, the growth was 70.4%.
For the compound `CN1CCN(CCCOC(=O)c2c3c(n4ccccc24)C(=O)c2ncccc2C3=O)CC1`, the growth was -1.51% (active).
Still for that read-out and setting: for `Cc1ccc2[nH]c(-c3ccc(S(C)(=O)=O)cc3)c(/C=N/N=C(N)N)c2c1` the value was 50.5%; for `COc1ccc(C/C(C)=C(\c2ccc(O)cc2)c2ccc(OCCN3CCCC3)cc2)cc1`, 101%; for `CC1(C)C2CC=C(/C=N/NC(=O)C3CCC(=O)N3)C1C2` (stereo not given), 104%.
As for `COc1ccc2cc(-c3ccc(-c4ccc(C(=N)N)s4)s3)ccc2c1`, the growth was 90.3%.
Turning to `Cc1nc2sc(C(=O)Nc3ccccc3)c(N)c2cc1C(=O)/C=C/c1ccccc1`, the growth was 12%.
For the compound `O=C1/C(=C/c2ccc(C(F)(F)F)cc2)COc2ccc(O)cc21`, the growth is 95.8%.
With `Cc1[nH]c(C(=O)Nc2ccc(C(N)=O)cc2NC(C)C)c(Cl)c1Cl`, the growth is 82.6%.
In the case of `Oc1c(CN2CCCC2)cc(COCc2ccccc2)c2cccnc12`, the growth was 64.5%.
As for `CCCCCCCC/C=C\CCCCCCCCOc1ccccc1CC(=O)NCC[N+]1(C)CCCCC1`, the growth was 77.2%.
With `O=C1Nc2ccc(F)cc2/C1=C\c1nc(-c2ccccc2F)n2ccccc12`, the growth was 103%.
Regarding `CN(C)Cc1ccc(C(=O)Nc2ccc3ncnc(Nc4ccc(Oc5cccc(F)c5)c(Cl)c4)c3c2)cc1`, the growth was -11.7% (active).
As to `CCNC(=O)Oc1ccc(/C(=C(/C)Cc2ccc(OC)cc2)c2ccc(OCCN3CCCC3)cc2)cc1`, the growth was 70.9%.
Take `Cc1cscc(C)c1=S`: the growth is 122%.
For `CC(=O)N/C(=C1/OC(C(O)C(O)C(O)CO)CN1C)[P+](c1ccccc1)(c1ccccc1)c1ccccc1` (stereo not given), the growth was 114%.
The same measure, in the same setting: for `COC(=O)c1c2c(n3ccc(C)cc13)C(=O)c1ccccc1C2=O` the value was 77.7%; for `COc1cc2nc(Nc3cccc(F)c3)nc(Nc3cc(C)[nH]n3)c2cc1OC`, -59.3% [20 µM] (active).
Turning to `CC1=CCC[C@@H]2C1(C)CC[C@H](C)[C@@]2(C)CC1=CC(=O)C(SC(C)(C)C)=CC1=O` (stereo not given in full), the growth was 85%.
As to `O=C(/C=C/c1cccc(Cl)c1)c1cccc(OCCCCOc2cccc(C(=O)/C=C/c3cccc(Cl)c3)c2)c1`, the growth was 95.8%.
On to `CCCNc1nc2ccccc2c2c(=O)c3cccc(Cl)c3sc12`, for which the growth was 114%.
As to `COc1cccc(Nc2ccnc3[nH]c4ccc([N+](=O)[O-])cc4c23)c1`, the growth was 27.8%.
Consider `CCOC(=O)CSc1nc2sc3c(c2c(=O)n1-c1ccc([N+](=O)[O-])cc1)CCCCC3`, for which the growth was 39.7%.
As to `COc1cccc2c(N=NC(=O)c3ccc(S(N)(=O)=O)cc3)c(O)[nH]c12`, the growth is 101%.
On the same count and under the same terms, with `Clc1nccc2c(-c3csc(-c4c[nH]c5ccccc45)n3)c[nH]c12` the figure was 45.2%; with `COc1cc(/C=N/Nc2ccccc2F)cc(OC)c1OC`, 94.9%.
Still for that read-out and setting: for `COc1ccc2c(c1)c(-c1nc(-c3cn(C)c4ncccc34)cs1)cn2CCO` the value was 80.9%; for `CS(=O)(=O)Cc1cnc(C2OCCO2)s1`, 106%.
`COc1ccc(Nc2ncc(C(N)=O)c(NCCCNC(=O)C3CCC3)n2)cc1`: the growth was 71.5%.
For the compound `N#C/C(=C\c1ccc(-c2ccc(Cl)cc2)o1)c1ccc(Cl)cc1`, the growth is 29.8%.
In the case of `COc1cc(C(=O)/C=C/c2c(-c3cccs3)nc3ccccn23)cc(OC)c1OC`, the growth was -1.24% (active).
`Fc1ccc(CNc2c3ccccc3nc3ccccc23)cc1`: the growth is 39.5%.
Regarding `COc1cc(Nc2c3ccc(Cl)cc3nc3ccc(OC)cc23)c2ncccc2c1`, the growth was 65.1%.
Still for that read-out and setting: with `COc1cc(C2Cc3ncccc3-c3[nH]c(=O)c4cccnc4c32)cc(OC)c1OC` (stereo not given) the figure was 41.9%.
With `CCc1ccc(CCC(=O)Nc2ncc(Cc3ccc(Cl)cc3)s2)o1`, the growth is 2.63% (active).
Consider `N#Cc1c(-c2ccccc2)nc2c(c(-c3ccccc3)nn2-c2ccccc2)c1-c1ccc(N2CCOCC2)cc1`, for which the growth was 104%.
On the same count and under the same terms, for `COc1ccc(NC(=O)c2ccc(C(=O)Nc3ccc(OC)cc3OC)cc2)c(OC)c1` the value was 39.3%.
As for `CCN=C1C=CC(=C(c2ccc(N(C)C)cc2)c2ccc(N(C)C)cc2)c2ccccc21`, the growth was -29.8% (active).

A further experiment concerns NCI/ADR-RES ovarian. The experiment is described as above. As to conditions: 10 µM unless noted.
In the case of `CC(C)(CO)N(CCO)CCO`, the growth was 102%.
Regarding `CCCCCCCCn1ccc2cc(NC(=O)Cn3cc(CN4CCCCCC4)nn3)ccc21`, the growth was 55.1%.
As for `COc1cc2cc(Oc3ccc(NC(=O)Nc4ccccc4)cc3)c(C)nc2cc1OCCN1CCCCC1`, the growth was 90.5%.
As for `CN1CCN(CCCOC(=O)c2c3c(n4ccccc24)C(=O)c2ncccc2C3=O)CC1`, the growth was 2.37% (active).
Regarding `Cc1ccc2[nH]c(-c3ccc(S(C)(=O)=O)cc3)c(/C=N/N=C(N)N)c2c1`, the growth is 49.4%.
Take `COc1ccc(C/C(C)=C(\c2ccc(O)cc2)c2ccc(OCCN3CCCC3)cc2)cc1`: the growth is 104%.
For the compound `CC1(C)C2CC=C(/C=N/NC(=O)C3CCC(=O)N3)C1C2` (stereo not given), the growth was 105%.
Same read-out and setting: with `COc1ccc2cc(-c3ccc(-c4ccc(C(=N)N)s4)s3)ccc2c1` the figure was -43% (active); with `Cc1nc2sc(C(=O)Nc3ccccc3)c(N)c2cc1C(=O)/C=C/c1ccccc1`, -10.7% (active).
On to `O=C1/C(=C/c2ccc(C(F)(F)F)cc2)COc2ccc(O)cc21`, for which the growth was 94.3%.
For `Cc1[nH]c(C(=O)Nc2ccc(C(N)=O)cc2NC(C)C)c(Cl)c1Cl`, the growth was 88.2%.
Consider `Oc1c(CN2CCCC2)cc(COCc2ccccc2)c2cccnc12`, for which the growth is -7.48% (active).
For `CCCCCCCC/C=C\CCCCCCCCOc1ccccc1CC(=O)NCC[N+]1(C)CCCCC1`, the growth was 99.3%.
Same read-out and setting: for `O=C1Nc2ccc(F)cc2/C1=C\c1nc(-c2ccccc2F)n2ccccc12` the value was 74.4%; for `CN(C)Cc1ccc(C(=O)Nc2ccc3ncnc(Nc4ccc(Oc5cccc(F)c5)c(Cl)c4)c3c2)cc1`, 22.7%.
Take `CCNC(=O)Oc1ccc(/C(=C(/C)Cc2ccc(OC)cc2)c2ccc(OCCN3CCCC3)cc2)cc1`: the growth was 85.9%.
With `Cc1cscc(C)c1=S`, the growth is 71.1%.
The same measure, in the same setting: with `CC(=O)N/C(=C1/OC(C(O)C(O)C(O)CO)CN1C)[P+](c1ccccc1)(c1ccccc1)c1ccccc1` (stereo not given) the figure was 101%; with `COC(=O)c1c2c(n3ccc(C)cc13)C(=O)c1ccccc1C2=O`, 72.8%.
As to `COc1cc2nc(Nc3cccc(F)c3)nc(Nc3cc(C)[nH]n3)c2cc1OC`, the growth is -57.8% [20 µM] (active).
Consider `CC1=CCC[C@@H]2C1(C)CC[C@H](C)[C@@]2(C)CC1=CC(=O)C(SC(C)(C)C)=CC1=O` (stereo not given in full), for which the growth was 84.8%.
For the compound `O=C(/C=C/c1cccc(Cl)c1)c1cccc(OCCCCOc2cccc(C(=O)/C=C/c3cccc(Cl)c3)c2)c1`, the growth was 99.7%.
With `CCCNc1nc2ccccc2c2c(=O)c3cccc(Cl)c3sc12`, the growth was 101%.
The same measure, in the same setting: with `COc1cccc(Nc2ccnc3[nH]c4ccc([N+](=O)[O-])cc4c23)c1` the figure was 44.4%.
Consider `CCOC(=O)CSc1nc2sc3c(c2c(=O)n1-c1ccc([N+](=O)[O-])cc1)CCCCC3`, for which the growth is 84.3%.
On to `COc1cccc2c(N=NC(=O)c3ccc(S(N)(=O)=O)cc3)c(O)[nH]c12`, for which the growth was 105%.
On to `Clc1nccc2c(-c3csc(-c4c[nH]c5ccccc45)n3)c[nH]c12`, for which the growth is 53.1%.
For the compound `COc1cc(/C=N/Nc2ccccc2F)cc(OC)c1OC`, the growth was 99.6%.
Consider `COc1ccc2c(c1)c(-c1nc(-c3cn(C)c4ncccc34)cs1)cn2CCO`, for which the growth was 90%.
In the case of `CS(=O)(=O)Cc1cnc(C2OCCO2)s1`, the growth was 103%.
With `COc1ccc(Nc2ncc(C(N)=O)c(NCCCNC(=O)C3CCC3)n2)cc1`, the growth is 100%.
As for `N#C/C(=C\c1ccc(-c2ccc(Cl)cc2)o1)c1ccc(Cl)cc1`, the growth is 60%.
On to `COc1cc(C(=O)/C=C/c2c(-c3cccs3)nc3ccccn23)cc(OC)c1OC`, for which the growth is -15.6% (active).
On to `Fc1ccc(CNc2c3ccccc3nc3ccccc23)cc1`, for which the growth is 29.7%.
For `COc1cc(Nc2c3ccc(Cl)cc3nc3ccc(OC)cc23)c2ncccc2c1`, the growth was 53.9%.
As to `COc1cc(C2Cc3ncccc3-c3[nH]c(=O)c4cccnc4c32)cc(OC)c1OC` (stereo not given), the growth was 31.1%.
Same read-out and setting: with `CCc1ccc(CCC(=O)Nc2ncc(Cc3ccc(Cl)cc3)s2)o1` the figure was 17.3%; with `N#Cc1c(-c2ccccc2)nc2c(c(-c3ccccc3)nn2-c2ccccc2)c1-c1ccc(N2CCOCC2)cc1`, 94.6%; with `COc1ccc(NC(=O)c2ccc(C(=O)Nc3ccc(OC)cc3OC)cc2)c(OC)c1`, 79.6%.
Consider `CCN=C1C=CC(=C(c2ccc(N(C)C)cc2)c2ccc(N(C)C)cc2)c2ccccc21`, for which the growth is 12.3%.

The values above are taken from PubChem BioAssay (NCI).
